FUS suppressor – suppressors of FUS proteinopathy in yeast | S. cerevisiae FUS-expressing, growth rescue, OD600, 24 h | Potency, µM (titrated, usually from 76.6 µM), hits mostly activators | 390,000 compounds, 0.24% hits | AID 1347120;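 further: plate controls were DMSO vehicle for no effect and reference control for full effect; nearly all actives have a fitted effect of over 55% in size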
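S. cerevisiae expressing FUS from galactose induction served as the toxicity model. Growth after 24hr at 30C, read as absorbance at 600 nm, indicates suppression of toxicity; compounds dosed at several concentrations.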
Abeta yeast res – restores growth of yeast expressing A-beta42 peptide | yeast expressing A-beta42, growth rescue, OD600, 48 h; response scale: 0% DMSO, 100% iron-clioquinol control | Potency, µM (highest dose often 46.1 µM), usual class: activators | 410,000 compounds, 0.063% hits; further: nearly all actives have a fitted effect of over 55% in size
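Yeast growth medium received pinned compounds, then yeast cells expressing toxic A-beta were added; plates incubated at 30 C for 48 hr. Growth read as absorbance at 600 nm, normalized to DMSO and equimolar FeCl3 plus clioquinol controls.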
aSyn rescue – alpha-synuclein toxicity inhibition in yeast; Yeast expressing alpha-synuclein, growth rescue, BacTiter-Glo, 24 h; Potency, µM (top dose mostly 46.1 µM), for inactives: at the highest dose growth rescue (activation), usual class: activators; 370,000 compounds, 0.14% hits; AID 652106; further: % of control where 0% means no effect; nearly all actives have a fitted effect of over 65% in size
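Galactose-induced alpha-syn yeast (OD600=0.02, raffinose-pregrown) + pinned cpd, 24 hr, 30 deg C; growth by BacTiter-Glo luminescence. Growth restoration scores as activation.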
TDP43 rescue – inhibitors of TDP-43 toxicity in yeast. TDP-43 expressing yeast growth rescue, BacTiter-Glo, 24 h. Potency, µM (highest dose often 46.1 µM), for the others: at the top dose growth rescue (activation), most hits filed as activators. 410,000 compounds, 1.8% hits. AID 652104; further: % of control where 0% means no effect; nearly all actives have a fitted effect of over 50% in size
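Growth rescue of TDP-43-toxic yeast measured as ATP luminescence (BacTiter-Glo). Cells grown to mid-log in raffinose, induced in galactose at OD600=0.02, exposed to compound 24 hr at 30 deg C.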
Mito fusion act – inhibitors of mitochondrial division or activators of mitochondrial fusion; Potency, µM (doses to about 46.1 µM), inactives show at the highest dose growth rescue (activation), most hits filed as activators; AID 485298; 320,000 compounds, 0.23% hits; S. cerevisiae fusion-defective mutant growth rescue, CellTiterGlo 48 h; further: % of control where 0% means no effect; nearly all actives have a fitted effect of over 45% in size
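S. cerevisiae fusion-defective temperature-sensitive mutants (e.g. fzo1-1, mgm1-5) grown 48 h at 37C in YPEG (ethanol/glycerol non-fermentable) medium with 23 nl compound per well; growth rescue read as CellTiterGlo luminescence.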
Active calls of the source: *; i = inactive; ? = inconclusive; . = not tested or not shown; ! = a repeat was not active; [ ] = remark or other dose. Rows were chosen to be rich in hits. Some 2.2% of all compounds tested hit in one or more screens of this group. The call rests on the fitted dose curve; in most records, active means well fitted curve in the direction sought with a large enough effect; inconclusive means small, poorly fitted or top-dose-only effect, or another doubt; inactive means no such curve, though single readings can be large; an effect the other way counts as inactive or inconclusive. Potency means the concentration at half of the fitted maximal effect.

SMILES	FUS suppressor	Abeta yeast res	aSyn rescue	TDP43 rescue	Mito fusion act
CN(C)c1ccc(C(O)c2cc3ccccc3s2)cc1 (stereo not drawn)	i	?	14µM*	16%	.
COc1ccc(-c2noc(CNC(=O)c3ccccc3Br)n2)cc1	i	i	.	21%	.
CC[n+]1c(/C=C/C=C2/N(C)c3ccccc3C2(C)C)sc2ccccc21	.	.	-82%	.	-40%
O=S(=O)(Nc1c(Br)cc(Br)c2cccnc12)C1CC1	.	.	4%	.	.
O=C(CCc1c[nH]c2ccccc12)OCc1cccc([N+](=O)[O-])c1	i	11µM*	16%	?	-13%
Cc1ccc2c(c1)[C@H]1[C@H](CO2)[C@H](c2ccccc2)[C@]2(C)C(=O)N(Cc3ccc(Cl)cc3)CC(=O)N12	?	?	0%	25%	10%
Cc1ccc(Cn2c(C)c3cnn(CC(=O)N4CCN(c5cc(C)ccc5C)CC4)c(=O)c3c2C)cc1	?	i	.	16µM*	.
C=CCNc1nc(N)c([N+](=O)[O-])c(Nc2ccccc2OC)n1	i	i	6%	16µM*	-40%
C[C@H]1C(c2ccccc2F)O[C@]2(C[C@H](O)c3c(ccc4ccccc34)O2)C[C@@H]1O (stereo partly drawn)	i	.	.	.	.
Clc1ncccc1OCc1ccccc1	i	i	3%	13µM*	.
C/C(=N\NC(=S)NCC(C)(C)C)c1cc(F)cc(F)c1O	i	?	8%	13µM*	3%
Cc1cccc2c1nc(-c1ccccc1)n1cnnc21	i	i	2%	14µM*	0%
COc1ccccc1C(=O)O/N=C(/c1ccncc1)c1ccc([N+](=O)[O-])cc1	.	i	14%	28µM*	3%
Cc1ccc(C(=O)O/N=C2\CCCc3ccccc32)cc1	i	i	.	24%	-1%
CC(=O)c1cccc(OCC(=O)Nc2cc(S(=O)(=O)N3CCOCC3)ccc2N2CCCC2)c1	i	i	-10%	1%	-6%
Cc1oc(-c2ccccc2Cl)nc1CSCC(=O)N1CCCC1	i	i	-1%	13µM*	-4%
CCCCCCSc1cc(-c2nc3cc(C)ccn3c2NCCCC)ccc1OC	28µM*!	i	-57%	-91%	-8%
NC(=O)c1cccc(-c2ccnc3c2CC(C(=O)Nc2cccc(C(F)(F)F)c2)O3)c1 (stereo not drawn)	i	i	-3%	5%	.
CC1(C(=O)NS(=O)(=O)Cc2cccc(Cl)c2)CCN1C(=O)c1ccc(C2CCCCC2)cc1 (stereo not drawn)	i	i	-9%	23%	.
O=C1CC(c2ccc3c(c2)OCCO3)Oc2ccccc21 (stereo not drawn)	i	i	-7%	14µM*	4%
COc1ccc(-n2cnc3scc(-c4ccccc4)c3c2=O)cc1	i	i	-1%	11µM*	-1%
COc1ccccc1Cn1c(C2CC(=O)N(c3ccccc3OC)C2)nc2ccccc21 (stereo not drawn)	i	i	.	16%	.
CCOc1cc2c(cc1OCC)C(c1c(F)cccc1Cl)CC(=O)N2 (stereo not drawn)	i	i	.	15%	.
Cc1ccc2c(c1)N(S(=O)(=O)c1ccc(CN3C(=O)c4cccnc4C3=O)s1)CCO2	i	i	?	?	1%
O=S(=O)(c1ccccc1)N(CC(F)(F)F)c1ccc(C(O)(C(F)(F)F)C(F)(F)F)cc1	i	?	-19%	22µM*	.
SMILES	FUS suppressor	Abeta yeast res	aSyn rescue	TDP43 rescue	Mito fusion act
CCOc1cc(-c2noc(N)c2C(=O)OC)cc(OCC)c1OCC	.	i	-11%	10%	3%
COc1ccccc1N1CCN(C(=O)CNS(=O)(=O)c2ccc(Br)s2)CC1	i	i	18%	17%	11%
O=C(CSc1nccn1-c1cccc(Cl)c1)Nc1ccc2c(c1)OCCO2	i	i	6%	?	3%
COC(=O)CCc1c[nH]c2ccc([N+](=O)[O-])cc12	i	i	11%	14%	.
Cc1ccc(Nc2c(N)c(=O)oc3ccccc23)cc1	i	i	1%	14µM*	-6%
Cn1c2ccccc2c2ncn(CCC3=CCCCC3)c(=O)c21	i	i	-4%	13µM*	28%
O=C(CSc1cn(CC(=O)N2CCCC2)c2ccccc12)Nc1cc(C(F)(F)F)ccc1Cl	?	i	.	?	.
CCOC(=O)c1ccc(N=Cc2nc(-c3ccccc3)oc2OC(C)=O)cc1	i	i	20%	16µM*	-3%
O=C(NC1CCCCN(Cc2cccc(Cl)c2)C1=O)c1c(F)cccc1F (stereo not drawn)	i	.	.	.	.
CCOC(=O)C1=C(COC(=O)c2ccc([N+](=O)[O-])s2)NC(=O)NC1C (stereo not drawn)	i	i	-74%	20µM*	.
Cc1cccc(NC(=O)C(=O)c2cc(C)n(-c3ccccc3)c2C)c1C	i	i	.	0%	.
O=C1CC(=Nc2ccccc2)NN1c1ccccc1	13µM*	?	12%	16µM*	-6%
CCn1c(-c2csc3c2CCC(C)C3)n[nH]c1=S (stereo not drawn)	.	i	9%	11µM*	22%
O=C(Nc1nnc(-c2ccco2)s1)C1CCCCC1	i	i	-4%	-15%	1%
O=C(N=c1ccn(-c2nc3ccccc3nc2NS(=O)(=O)c2ccccc2)cc1)c1ccccc1Cl	25µM*	.	-1%	7%	3%
CCc1ccc(OCC(=O)Nc2ccncc2)c(Br)c1	i	i	1%	2%	-6%
O=C(CSc1nnc(-c2ccco2)c(-c2ccco2)n1)Nc1ccccc1	22µM*	i	-1%	9%	-2%

Screening results: PubChem, National Center for Advancing Translational Sciences (NCATS)
